Screening data: PubChem, National Center for Advancing Translational Sciences (NCATS)
Only some compounds are listed: those with a hit (about 2.8% of all), similar ones and a draw of the others.
HEK293 tox: cytotoxicity counter-screen for GLP-1 receptor inverse agonists. HEK293 cAMP-luciferase reporter cells, luminescence, 24 h. Potency, µM (series often up to 38.3 µM), for inactives: at the highest dose activity change, negative = inhibition, usual class: inhibitors. hit rate 0.13% among 410,000;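 also: loss of luciferase light is scored as toxicity; % is scaled to controls: 0 for no effect and ±100 for the full control effect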
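To flag toxic compounds, the library was rerun on cells for 24 hr at 37 deg C and 5% CO2. Viability-linked luminescence was captured 12 min after adding luciferase detection reagent.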
GLP-1R agonist: activates the human GLP-1 receptor | P43220 | HEK293 GLP-1R CRE-luciferase, luminescence, 4-6 h; cells express a hypersensitive GLP-1R form | Potency, µM (doses to about 45.6 µM), for the others: at the highest dose activation, actives largely listed as activators | hit rate 0.007% among 380,000 | AID 624172; also: % of control where 0% means no effect
Target sequence (P43220 whole entry, looked up): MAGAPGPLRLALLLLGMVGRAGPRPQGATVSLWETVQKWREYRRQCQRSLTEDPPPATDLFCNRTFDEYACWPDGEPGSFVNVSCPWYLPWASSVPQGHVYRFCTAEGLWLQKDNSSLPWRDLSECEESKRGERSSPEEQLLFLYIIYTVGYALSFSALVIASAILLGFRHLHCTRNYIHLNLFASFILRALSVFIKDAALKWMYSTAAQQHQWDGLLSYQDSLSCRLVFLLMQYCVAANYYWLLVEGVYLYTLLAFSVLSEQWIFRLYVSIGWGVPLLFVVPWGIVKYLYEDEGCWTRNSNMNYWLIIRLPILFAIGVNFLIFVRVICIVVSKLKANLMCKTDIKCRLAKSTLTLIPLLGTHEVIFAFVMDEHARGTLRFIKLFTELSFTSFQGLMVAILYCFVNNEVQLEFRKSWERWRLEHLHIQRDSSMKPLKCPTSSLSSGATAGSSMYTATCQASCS
BRCA1 expr act: increases BRCA1 expression; MCF7-BRCA1-FFLuc reporter, luminescence, 48 h; response scale: scaled: vehicle 0%, 10 µM genistein 100%; AID 624202; hit rate 1.1% among 380,000; Potency, µM (series often up to 46.1 µM), for the others: at the highest dose activation, usual class: activators; also: nearly all actives have a fitted effect of over 80% in size
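Compounds are tested at multiple concentrations on MCF7 BRCA1-luciferase reporter cells seeded at 2000 per well; after 48 h, a single luminescence end-point is taken and curves fitted to the normalized data.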
GLP1R inv ag: inverse agonists of human GLP-1 receptor. HEK293 GLP-1R CRE-luciferase, luminescence, 24 h; GLP-1R form is constitutively active. AID 624417. Potency, µM (series often up to 38.3 µM), inactives show top-dose activity change, negative = inhibition, usual class: inhibitors. hit rate 1.6% among 410,000. P43220; also: % is scaled to controls: 0 for no effect and ±100 for the full control effect; nearly all actives have a fitted effect of over 55% in size
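qHTS in 1536-well format: reporter HEK293 cells expressing constitutive GLP-1R activity in DMEM + 10% Nu serum, 24 hr with compounds at 37 deg C, luminescence read after 12 min with detection reagent.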
Mito fusion act: mitochondrial division inhibition or fusion activation | S. cerevisiae fusion-defective mutant growth rescue, CellTiterGlo 48 h | Potency, µM (series often up to 46.1 µM), inactives show top-dose growth rescue (activation), usual class: activators | hit rate 0.23% among 320,000 | AID 485298; also: % of control where 0% means no effect; nearly all actives have a fitted effect of over 45% in size
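Compounds are tested for their ability to restore growth of mitochondrial fusion-defective yeast strains at non-permissive 37C in YPEG medium over 48 hours. Viability is quantified by luciferase luminescence.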
Starred values were filed as active, the others as inactive; ? = inconclusive; . = no result shown; [ ] = remark or other dose. Calls follow the shape of the dose curve; as a rule, active = well fitted curve in the direction sought with a large enough effect; inconclusive = small, poorly fitted or top-dose-only effect, or another doubt; inactive = no such curve, though single readings can be large; an effect the other way counts as inactive or inconclusive. Potency is read from the fitted curve at half-maximal effect.

SMILES	HEK293 tox	GLP-1R agonist	BRCA1 expr act	GLP1R inv ag	Mito fusion act
CCOC(=O)c1cc(-c2ccccc2)n(CCCC(=O)Nc2ccc(C(C)C)cc2)c1C	-29%	.	.	?	.
COc1ccc(-c2cn3nc(SCC(=O)NC4CCCCC4)ccc3n2)cc1	0%	15%	1.3µM*	10%	-5%
CN1C(=O)[C@H]2[C@@H](c3ccc(C(F)(F)F)cc3)N[C@]3(CCCN(Cc4ccc(Cl)cc4)C3=O)[C@H]2C1=O	-32%	0%	13%	11µM*	.
CCCCCCCCN1C(=O)[C@H](CC(=O)NCC23CC4CC(CC(C4)C2)C3)C[C@@]2(C(=O)OC)CC(C)(C)CC=C12	25%	.	.	-16%	.
C=CCN1C(c2ccc(Br)cc2)=CS/C1=C(\C#N)c1nnc(N2CCOCC2)n1-c1ccccc1	-25%	2%	-49%	7.1µM*	.
CCc1nnc(NC(=O)c2ccc3ccccc3n2)s1	?	-2%	52%	7.9µM*	13%
Cc1ccc(Nc2cc(C)c3c(O)cccc3n2)cc1C	-8%	25%	5.6µM*	?	4%
COc1cc(-c2nc(C(=O)NC3CCN(Cc4ccccc4)CC3)cc3c2[nH]c2ccccc23)cc(OC)c1OC	?	8%	-61%	?	0%
CCNCc1cc(OCC)c(OCC(=O)NCCc2ccccc2)cc1Cl	-36%	1%	-5%	?	2%
C=C1CCN([C@@H](Cc2ccccc2)C(=O)NCCCc2ccccc2)S(=O)(=O)c2ccccc21	9%	1%	-56%	-6%	.
COc1ccc(N2CCN(C(=O)c3c(C)oc4ncnc(N5CCCCC5)c34)CC2)cc1	-25%	.	-2%	11µM*	.
COc1ccc(C(=O)N2CCCC(c3nc(-c4ccc(C)o4)no3)C2)cc1OC (centres undefined)	13%	5%	2%	-1%	-10%
COc1cccc(C2CC(=O)Nc3c2ccc(C)c3C)c1OC (centres undefined)	-8%	1%	0%	-10%	.
CNCc1ccccc1OCC(=O)Nc1ccccc1	14%	8%	3%	0%	1%
O=C(NNC(=O)c1ccc(Cl)cc1Cl)Nc1ccccc1	3%	-5%	-3%	4%	-3%
C/C(=N\O)c1c(O)cc(-c2ccccc2)n(-c2ccccc2)c1=O	1%	3%	-2%	-6%	2%
COC(=O)c1cc(C(=O)N2CCN(c3ccccc3OC)CC2)cc([N+](=O)[O-])c1	?	22%	-31%	1µM*	-3%
c1ccc(CCCc2nc(-c3ccccn3)no2)cc1	0%	3%	7.1µM*	1%	-6%
CC(C)(C)C(=O)NNC(=O)c1cc(C(C)(C)C)nn1Cc1ccccc1	6%	11%	-2%	?	-3%
O=C1[C@H]2[C@@H](c3ccc(Cl)cc3)N3C(=O)N(c4cccc(Cl)c4)C(=O)[C@@]3(Cc3ccc(Cl)cc3)[C@H]2C(=O)N1C1CCCCC1	-16%	-6%	-19%	4µM*	15%
Cc1ccc(N(Cc2ccccc2)C(=O)c2cccc(F)c2)cc1	-6%	14%	35%	?	1%
N#Cc1c(NC(NC(=O)c2ccco2)C(=O)c2ccccc2)sc2c1CCCC2 (centres undefined)	-6%	4%	-1%	-7%	13µM*
CCOc1cc2[nH]c(=O)n(CCCCC(=O)N3CCN(c4cccc(Cl)c4)CC3)c(=O)c2cc1OCC	-4%	.	.	12%	.
O=C(COc1ccccc1Cl)Nc1ccc(Cl)cn1	17%	6%	10µM*	0%	4%
COc1ccc(N2CCN(CC(=O)Nc3ccc(SC(F)F)cc3)CC2)cc1	-6%	-6%	-13%	10µM*	17%
SMILES	HEK293 tox	GLP-1R agonist	BRCA1 expr act	GLP1R inv ag	Mito fusion act
Cc1cc(C)c(C)c(S(=O)(=O)NCC(=O)NCC2CCCCC2)c1C	17%	13%	-24%	6.3µM*	4%
COc1ccccc1N(C)S(=O)(=O)c1ccc(Cl)c(C(=O)OCc2c(C)noc2C)c1	3%	17%	-31%	10µM*	-12%
Cc1ccc(C(=O)Oc2oc(-c3ccco3)nc2C=Nc2ccc(Cl)cc2)cc1	3%	-10%	2µM*	0%	2%
COC(=O)c1[nH]c2ccc(C)cc2c1NC(=O)CN1CCN(c2ccc(F)cc2)CC1	-17%	5%	-83%	4µM*	0%
COc1ccc(CCNC(=O)Nc2nnc([C@H]3C[C@H](O)[C@@H](CO)O3)s2)cc1OC	0%	-5%	4%	-5%	.
O=C(C(=O)N1CCN(c2ccc(F)cc2)CC1)c1c[nH]c2ccccc12	14%[0.307 µM]	-2%	13%	1%[0.307 µM]	5%
CC(=O)N1CCN(c2ccc(NC(=O)c3ccc([N+](=O)[O-])cc3Cl)cc2)CC1	2%	1%	1%	33%	-2%
CCC(CC)C(=O)N1CCN(c2ccccc2)CC1	10%	-2%	-5%	0%	-1%
Cc1nc(N2CCN(c3ccccn3)CC2)c2c(C)c(C(=O)Nc3c(F)cc(F)cc3Br)sc2n1	-1%	-5%	-17%	4.5µM*	24%
O=C(/C=C/c1c(Cl)cccc1Cl)N1CCOCC1	3%	7%	44%	10%	5%
O=Cc1s/c(=N\S(=O)(=O)c2ccccc2)n(CCCCl)c1Cl	?	-5%	-94%	2.8µM*	1%
Cc1ccc(NC(=O)Nc2ccc3c(c2)CCC3)cc1	-18%	6%	4µM*	-28%	-1%
O=C(CNc1cc([N+](=O)[O-])ccc1NCCO)Nc1cccc(S(=O)(=O)N2CCCCC2)c1	-10%	0%	-12%	?	-4%
COc1cccc(-c2cnc(C(O)c3ccc(F)cc3)[nH]2)c1 (centres undefined)	2%	4%	13µM*	12%	.
CC(/C=C/c1ccccc1)=N/O	-14%	-1%	42%	9%	-3%
CC1CC(C)CN(C(=O)CNC(=O)c2sc3ccccc3c2Cl)C1 (centres undefined)	5%	-9%	64%	3.2µM*	14%
CSc1ccc(CNc2ccccn2)cc1	0%	4%	10µM*	-25%	-1%
O=C(NCCc1ccccc1)c1cnc2n(c1=O)CCS2	25%	5%	7.1µM*	-9%	0%
O=S(=O)(c1ccccc1)c1nnn2c1nc(N1CCN(c3ccccc3)CC1)c1cc(Cl)ccc12	0%	.	.	7%	.
CC(=O)Nc1ccc(C(=O)OCc2ccc(F)cc2)cc1	8%	10%	10%	10%	?
CCc1ccc(NC(=O)CSc2nc(C)cc(COC)c2C#N)cc1	2%	17%	2%	11%	.
CCCCN1C(=O)C(CC(=O)NCC)SC1=Nc1ccccc1 (centres undefined)	4%	10%	0%	-20%	2%
CCc1ccc(NC(=O)c2ccc3nc(N)sc3c2)cc1	-8%	12%	11µM*	?	?
